This is an account of results in PubChem BioAssay (NCI).

The panel holds about 83,000 compounds, 20% with a hit somewhere; the sample as a whole holds those more often.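 Single-dose data. Exposure time 48 hours. Values below 10 considered active.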 Values without a mark were called inactive. Calls of active or inactive are those of the source.

Among the test systems are HCT-15 colon; HT29 colon; SNB-75 CNS; SNB-19 CNS; U251 CNS; PC-3 prostate; SK-MEL-5 melanoma; UACC-62 melanoma; LOX IMVI melanoma; SK-MEL-28 melanoma; SK-MEL-2 melanoma; EKVX NSCLC; SN12C renal; UO-31 renal; TK-10 renal; ACHN renal; CAKI-1 renal; A498 renal; CCRF-CEM leukemia; MOLT-4 leukemia.
Common to all, as to experiment: NCI-60 one-dose screen, 48 h (100 = growth as untreated, 0 = no growth, -100 = all killed)
What all share (conditions): 10 µM unless noted

`CSc1ccc2c3c(n(CCCn4ccnc4)c(=O)c2c1)-c1ccccc1C3=O`: the growth is 61.1% in the assay with HCT-15 colon; 27.1% in the assay on HT29 colon; 51.6% in the assay with SNB-75 CNS; 33.2% with SNB-19 CNS; 12.7% with U251 CNS; 45.6% in the assay with PC-3 prostate. For the same compound, the growth is 19.5% in the assay on SK-MEL-5 melanoma; 19.8% in the assay with UACC-62 melanoma; 1.75% (active) with LOX IMVI melanoma; 78.5% in the assay on SK-MEL-28 melanoma; 97.1% in the assay with SK-MEL-2 melanoma; 84.4% with EKVX NSCLC. Besides, the growth in the assay on SN12C renal was 45.1%; with UO-31 renal, 26.3%; with TK-10 renal, 83.1%; in the assay on ACHN renal, 12.4%; in the assay on CAKI-1 renal, 24.6%; with A498 renal, 68.5%. Also, the growth in the assay with CCRF-CEM leukemia was 15.6%; in the assay on MOLT-4 leukemia, -3.86% (active).

In the case of `O=C1CCCC1[n+]1ccccc1` (stereo not given), the growth was 97.1% in the assay with HCT-15 colon; 61.4% in the assay with HT29 colon; 86.3% in the assay on SNB-75 CNS; 103% in the assay on SNB-19 CNS; 84.4% in the assay with U251 CNS; 81.7% with PC-3 prostate. Besides, the growth is 104% in the assay with SK-MEL-5 melanoma; 96.5% in the assay on UACC-62 melanoma; 99% in the assay on LOX IMVI melanoma; 84.3% with SK-MEL-28 melanoma; 85.3% in the assay on SK-MEL-2 melanoma; 92.6% with EKVX NSCLC. For the same compound, the growth in the assay with SN12C renal is 104%; in the assay on UO-31 renal, 90%; with TK-10 renal it was 79.4%; in the assay on ACHN renal, 105%; in the assay on CAKI-1 renal it was 92.4%; with A498 renal, 126%. For the same compound, the growth in the assay with CCRF-CEM leukemia is 105%; in the assay on MOLT-4 leukemia, 113%.

Turning to `COc1cc2c(cc1OCCCN1CCN(C(=S)SCCC(C#N)(c3ccccc3)c3ccccc3)CC1)N=C[C@@H]1CCCN1C2=O`, the growth in the assay with HCT-15 colon was -89.5% (active); in the assay on HT29 colon, -89.3% (active); with SNB-75 CNS it was -91.5% (active); in the assay on SNB-19 CNS, -44.4% (active); in the assay with U251 CNS, -95.7% (active); in the assay on PC-3 prostate, -34.9% (active). In addition, the growth in the assay with SK-MEL-5 melanoma is -100% (active); in the assay on UACC-62 melanoma, -72% (active); in the assay with LOX IMVI melanoma, -100% (active); in the assay on SK-MEL-28 melanoma, -82.6% (active); in the assay with SK-MEL-2 melanoma, -80% (active); in the assay with EKVX NSCLC it was -95.6% (active). The growth in the assay on SN12C renal is -43.9% (active); in the assay on UO-31 renal it was 4.62% (active); with TK-10 renal it was -59.7% (active); in the assay on ACHN renal, -46.1% (active); in the assay on CAKI-1 renal, -44.1% (active); with A498 renal it was -100% (active). Besides, the growth in the assay on CCRF-CEM leukemia was -35% (active); in the assay with MOLT-4 leukemia, -8.92% (active).

Consider `ClCCn1cnc2c(SCc3ccccc3)ncnc21`, for which the growth in the assay on HCT-15 colon is 33.5%; in the assay on HT29 colon, 41.2%; in the assay with SNB-75 CNS, 73.9%; in the assay with SNB-19 CNS it was 50.5%; in the assay on U251 CNS, 39.8%; in the assay with PC-3 prostate it was 38.4%. In addition, the growth in the assay on SK-MEL-5 melanoma was 57.3%; in the assay on UACC-62 melanoma, 46.1%; in the assay on LOX IMVI melanoma it was 22.3%; in the assay with SK-MEL-28 melanoma it was 78.5%; in the assay with SK-MEL-2 melanoma, 120%; in the assay on EKVX NSCLC, 77.2%. For the same compound, the growth was 57.5% in the assay with SN12C renal; 65.2% with UO-31 renal; 83.5% in the assay with TK-10 renal; 49.4% in the assay with ACHN renal; 3.9% (active) in the assay with CAKI-1 renal; 81.6% in the assay with A498 renal. For the same compound, the values for the growth in the assay with CCRF-CEM leukemia and in the assay with MOLT-4 leukemia were 62.8% and 45.8%, respectively.

For the compound `CS(=O)(=O)Nc1cc(-c2ccc3ncnc(Nc4ccc5c(cnn5Cc5ccccc5F)c4)c3c2)cnc1Cl`, the growth with HCT-15 colon is 79.4%; in the assay on HT29 colon, 51%; with SNB-75 CNS, -15.7% (active); in the assay on SNB-19 CNS, 49.1%; in the assay on U251 CNS it was 46.3%; in the assay on PC-3 prostate, 37.5%. Also, the growth in the assay on SK-MEL-5 melanoma was 26.3%; in the assay with UACC-62 melanoma, 19.4%; in the assay with LOX IMVI melanoma, 25.9%; in the assay with SK-MEL-28 melanoma it was 17.5%; in the assay on SK-MEL-2 melanoma it was 15.3%; in the assay with EKVX NSCLC, 52.2%. In addition, the growth is 23.3% in the assay on SN12C renal; 43.2% in the assay on UO-31 renal; 30.6% in the assay on TK-10 renal; 59% in the assay with ACHN renal; 27.3% with CAKI-1 renal; -14.1% (active) in the assay on A498 renal. The growth was 31.1% in the assay with CCRF-CEM leukemia and 16.4% with MOLT-4 leukemia.

As to `CCCC(=O)NC(c1ccc2c(c1)OCO2)c1cc(Cl)c2cccnc2c1O` (stereo not given), the growth with HCT-15 colon is 30.9%; with HT29 colon, 21.2%; in the assay on SNB-75 CNS, 6.73% (active); with SNB-19 CNS it was 23.7%; in the assay on U251 CNS, 17.3%; in the assay with PC-3 prostate, 34.5%. For the same compound, the growth was 37.5% with SK-MEL-5 melanoma; 11% in the assay with UACC-62 melanoma; 23.4% with LOX IMVI melanoma; 46.1% in the assay with SK-MEL-28 melanoma; 58.7% in the assay on SK-MEL-2 melanoma; 30.1% in the assay on EKVX NSCLC. The growth is 38.1% with SN12C renal; -8.37% (active) with UO-31 renal; 37.6% with TK-10 renal; 18.1% with ACHN renal; 18.1% in the assay with CAKI-1 renal; 43.6% in the assay with A498 renal. For the same compound, the growth with CCRF-CEM leukemia was 13.2%; in the assay with MOLT-4 leukemia it was 16.6%.

With `CCCCC#Cc1c(I)n(C2OC(CO[Si](C)(C)C(C)(C)C)C3OC(C)(C)OC32)c(=O)n(C(=O)c2ccccc2)c1=O` (stereo not given), the growth with HCT-15 colon is 8.46% (active); in the assay on HT29 colon, 0.292% (active); in the assay on SNB-75 CNS, 93.3%; in the assay on SNB-19 CNS it was 72.3%; with U251 CNS it was -33.2% (active); with PC-3 prostate, 43%. Also, the growth in the assay on SK-MEL-5 melanoma is 78.7%; in the assay on UACC-62 melanoma, 55.1%; in the assay on LOX IMVI melanoma, -65.2% (active); in the assay with SK-MEL-28 melanoma, -42.9% (active); with SK-MEL-2 melanoma, 43%; with EKVX NSCLC, 74.8%. The growth is 57.8% in the assay on SN12C renal; -49.4% (active) in the assay on UO-31 renal; -11.4% (active) in the assay on TK-10 renal; 50.6% in the assay with ACHN renal; 26.9% with CAKI-1 renal; 87.9% with A498 renal. The growth is -7.06% (active) with CCRF-CEM leukemia and 1.98% (active) with MOLT-4 leukemia.
